The supplement of paper PMC6607015
Counter-ions that a name gives are not always drawn.

Assays:
Conditions in all cases: compound concentration in added solution (µM; 5 µl added to 20 µl cells): 10; 18 h
A431 [1] = test: LBPA endosome anti-LBPA integrated intensity (sum per cell), Z-score; higher = more LBPA staining
Method in brief: (§1)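 In duplicate 384-well imaging plates, 3,500 HeLa MZ or A431 cells in 20 µl per well were seeded onto 5 µl of 10 µM compound solution. The cells were incubated for 18 h, fixed in 4% PFA and stained with 6C4 anti-LBPA antibody, filipin, propidium iodide and CellTracker green before four 20× images were acquired per well. Values are AcuityXpress-normalised Z-scores of per-cell integrated LBPA or filipin intensity, obtained by MetaXpress segmentation over the whole cell or in LBPA endosomes.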

HeLa MZ [2] = test: as above
Method in brief: as §1

A431 [3] = test: whole-cell filipin (free cholesterol) integrated intensity, Z-score; higher = more cholesterol staining
Method in brief: as §1

HeLa MZ [4] = test: as above
Method in brief: as §1

A431 [5] = test: filipin (cholesterol) integrated intensity within LBPA endosomes, Z-score; higher = more cholesterol in LBPA endosomes
Method in brief: as §1

HeLa MZ [6] = test: as above
Method in brief: as §1

Row | SMILES | LBPA endosome anti-LBPA integrated intensity (z-score) (A431 [1]) | LBPA endosome anti-LBPA integrated intensity (z-score) (HeLa MZ [2]) | whole-cell filipin (z-score) (A431 [3]) | whole-cell filipin (z-score) (HeLa MZ [4]) | filipin (z-score) (A431 [5]) | filipin (z-score) (HeLa MZ [6])
1 | CN(C)C(=N)NC(=N)N [Metformin hydrochloride] | -0.525 | -0.838 | -0.902 | -0.3 | -0.437 | -0.498
2 | Cc1ncc([N+](=O)[O-])n1CC(C)O (configuration not stated) [Secnidazole] | -0.291 | -0.288 | -0.203 | -0.327 | -0.374 | -0.579
3 | c1ccc(CNc2ncnc3nc[nH]c23)cc1 [Aminopurine, 6-benzyl] | -0.375 | -0.475 | -0.69 | -0.144 | -0.46 | -0.279
4 | Cn1cnc([N+](=O)[O-])c1Sc1ncnc2[nH]cnc12 [Azathioprine] | -0.583 | -0.922 | -0.805 | -1.15 | -0.521 | -0.677
5 | NCc1ccc(S(N)(=O)=O)cc1 [Mafenide hydrochloride] | -0.472 | -0.546 | -0.682 | -0.536 | -0.471 | -0.44
6 | NNc1nncc2ccccc12 [Hydralazine hydrochloride] | -0.438 | -1.11 | -0.55 | -0.572 | -0.474 | -0.461
7 | CC[N+](C)(CC)CCOC(=O)C1c2ccccc2Oc2ccccc21 [Methantheline bromide] | -0.356 | -0.164 | -0.155 | -0.214 | -0.359 | -0.379
8 | CN(Cc1cnc2nc(N)nc(N)c2n1)c1ccc(C(=O)N[C@@H](CCC(=O)O)C(=O)O)cc1 (racemic) [Amethopterin (R,S)] | -0.376 | 2.61 | 0.379 | 2.03 | -0.749 | -0.934
9 | C=C1c2c(Cl)ccc(O)c2C(=O)C2=C(O)[C@]3(O)C(=O)C(C(N)=O)=C(O)[C@@H](N(C)C)[C@@H]3[C@@H](O)[C@H]12.O=C(O)c1cc(S(=O)(=O)O)ccc1O [Meclocycline sulfosalicylate] | -0.505 | -0.19 | -0.811 | -1.34 | -0.554 | -0.823
10 | NCCC[C@H](N)CC(=O)N[C@H]1CNC(=O)[C@H]([C@H]2C[C@H](O)NC(N)=N2)NC(=O)/C(=C/NC(N)=O)NC(=O)[C@H](CO)NC(=O)[C@H](CO)NC1=O [Viomycin sulfate] | -0.57 | -1.06 | -0.305 | -0.46 | -0.563 | -0.474
11 | COc1ccc(C(=O)c2ccccc2)c(O)c1 [Oxybenzone] | -0.5 | -0.722 | -0.24 | 0.387 | -0.525 | -0.452
12 | Cc1c(O)c(=O)n(-c2ccccc2)n1C [Antipyrine, 4-hydroxy] | -0.407 | -0.193 | -0.48 | 0.114 | -0.485 | -0.43
13 | CC(=O)N[C@@H](CC(C)C)C(=O)O [N-Acetyl-L-leucine] | -0.45 | -0.158 | -0.322 | 0.0999 | -0.425 | -0.357
14 | O=C1NCCN1c1ncc([N+](=O)[O-])s1 [Niridazole] | -0.413 | 0.107 | -0.918 | -0.144 | -0.517 | -0.432
15 | CC(C)(C)NC[C@H](O)COc1cccc2c1CCCC2=O [(-) -Levobunolol hydrochloride] | -0.264 | 1.1 | -0.125 | -0.19 | -0.327 | 0.118
16 | OCCN1CCN(CCCN2c3ccccc3Sc3ccc(Cl)cc32)CC1 [Perphenazine] | 3.24 | 0.966 | -0.472 | -0.434 | 2.14 | 2.73
17 | CC(C)(C)NC[C@H](O)COc1ccccc1C1CCCC1 [Penbutolol sulfate] | 1.31 | 0.815 | 1.46 | 0.313 | 1.3 | 0.914
18 | CN1CCC(OC(c2ccccc2)c2ccccc2)CC1 [Diphenylpyraline hydrochloride] | 0.268 | 1.06 | 0.89 | 0.448 | 0.505 | 0.456
19 | CCN(CC)CCOc1ccc(C(=C(Cl)c2ccccc2)c2ccccc2)cc1 [Clomiphene citrate (Z,E)] | 1.86 | 0.54 | 0.0851 | 1.03 | 2.72 | 3.06
20 | O=C(O)CNC(=O)C(CS)Cc1ccccc1 (configuration not stated) [Thiorphan] | -0.785 | -1.92 | -0.897 | -0.571 | -0.691 | -0.682
21 | CCn1cc(C(=O)O)c(=O)c2cc(F)c(N3CCNC(C)C3)c(F)c21 (configuration not stated) [Lomefloxacin hydrochloride] | -0.676 | -1.53 | -1.2 | -0.837 | -0.597 | -0.65
22 | Cc1cc(C(C)(C)C)c(O)c(C)c1CC1=NCCN1 [Oxymetazoline hydrochloride] | -0.605 | 0.256 | -0.84 | -0.57 | -0.491 | -0.228
23 | CO[C@H]1C[C@H](O[C@H]2[C@H](C)[C@@H](O[C@@H]3O[C@H](C)C[C@H](N(C)C)[C@H]3OC(C)=O)[C@@H](C)C[C@@]3(CO3)C(=O)[C@H](C)[C@@H](OC(C)=O)[C@@H](C)[C@@H](C)OC(=O)[C@@H]2C)O[C@@H](C)[C@@H]1OC(C)=O [Troleandomycin] | -0.105 | 0.938 | -0.701 | -0.492 | -0.249 | -0.17
24 | Cc1onc(-c2c(Cl)cccc2Cl)c1C(=O)N[C@@H]1C(=O)N2[C@@H]1SC(C)(C)[C@@H]2C(=O)O [Dicloxacillin sodium salt hydrate] | -0.319 | -0.38 | -0.616 | -0.567 | -0.395 | -0.582

Row | SMILES | LBPA endosome anti-LBPA integrated intensity (z-score) (A431 [1]) | LBPA endosome anti-LBPA integrated intensity (z-score) (HeLa MZ [2]) | whole-cell filipin (z-score) (A431 [3]) | whole-cell filipin (z-score) (HeLa MZ [4]) | filipin (z-score) (A431 [5]) | filipin (z-score) (HeLa MZ [6])
25 | Cc1c(N(C)C)c(=O)n(-c2ccccc2)n1C [Amidopyrine] | -0.435 | -0.447 | -0.729 | 0.0263 | -0.495 | -0.518
26 | C#C[C@]1(O)CC[C@H]2[C@@H]3CCc4cc(O)ccc4[C@H]3CC[C@@]21C [Ethinylestradiol] | -0.522 | -1.4 | -0.139 | -0.678 | -0.442 | -0.49
27 | CCN(CC)CCOC(=O)C(Cc1cccc2ccccc12)CC1CCCO1 (configuration not stated) [Nafronyl oxalate] | 1.69 | 2.05 | 1.62 | 0.888 | 1.25 | 1.15
28 | C[C@H](CCC(=O)O)[C@H]1CC[C@H]2[C@@H]3[C@@H](O)C[C@@H]4C[C@H](O)CC[C@]4(C)[C@H]3CC[C@]12C [Urosiol] | -0.47 | -1.19 | -0.529 | -0.329 | -0.433 | -0.53
29 | C[C@H]1C[C@@H]2[C@H]([C@@H](O)C[C@@]3(C)[C@H]2CC[C@]3(O)C(=O)CO)[C@@]2(C)C=CC(=O)C=C12 [Methylprednisolone, 6-alpha] | -0.113 | 0.0903 | -0.236 | -0.329 | -0.297 | -0.497
30 | CC(C)(C)NC(=O)[C@@H]1C[C@@H]2CCCC[C@@H]2CN1C[C@@H](O)[C@H](Cc1ccccc1)NC(=O)[C@H](CC(N)=O)NC(=O)c1ccc2ccccc2n1 [Saquinavir mesylate] | 0.938 | 0.684 | 1.12 | 0.276 | 0.903 | 0.906
31 | Nc1ccc(S(=O)(=O)Nc2ccnn2-c2ccccc2)cc1 [Sulfaphenazole] | -0.541 | -1.02 | -0.89 | -1.05 | -0.533 | -0.671
32 | CC1(C)O[C@@H]2C[C@H]3[C@@H]4C[C@H](F)C5=CC(=O)C=C[C@]5(C)[C@H]4[C@@H](O)C[C@]3(C)[C@]2(C(=O)CO)O1 [Flunisolide] | -0.32 | -1.26 | -0.035 | -0.18 | -0.256 | -0.365
33 | NS(=O)(=O)c1cc(C(=O)O)c(NCc2ccco2)cc1Cl [Furosemide] | -0.539 | -0.705 | -0.993 | -0.823 | -0.572 | -0.492
34 | CCc1cc(C(N)=S)ccn1 [Ethionamide] | -0.517 | -0.148 | -0.588 | 0.221 | -0.493 | -0.459
35 | CC(C)NCC(O)c1ccc(O)c(O)c1 (single isomer, unassigned; (+)) [(+)-Isoproterenol (+)-bitartrate salt] | -0.327 | 0.363 | -0.262 | -0.346 | -0.516 | -0.475
36 | CC(C)NCC(O)c1cc(O)cc(O)c1 (configuration not stated) [Metaproterenol sulfate, orciprenaline sulfate] | -0.366 | -0.417 | -0.271 | -0.375 | -0.531 | -0.465
37 | CC(C)NCC(O)COc1ccc(CCOCC2CC2)cc1 (configuration not stated) [Betaxolol hydrochloride] | 2.57 | 2.19 | 0.139 | -0.283 | 0.614 | 0.292
38 | CC(C)(C)NCC(O)COc1cccc2c1CCC(=O)N2 (configuration not stated) [Carteolol hydrochloride] | -0.364 | 0.373 | -0.558 | -0.304 | -0.479 | -0.264
39 | CC(=O)Oc1ccccc1C(=O)Oc1ccccc1C(=O)O [Acetylsalicylsalicylic acid] | -0.367 | -0.319 | -0.583 | -0.226 | -0.456 | -0.52
40 | CC(C)(Oc1ccc(C2CC2(Cl)Cl)cc1)C(=O)O (configuration not stated) [Ciprofibrate] | -0.486 | -0.255 | -0.125 | -0.278 | -0.419 | -0.482
41 | CC(=O)CCCCn1c(=O)c2c(ncn2C)n(C)c1=O [Pentoxifylline] | -0.527 | -0.115 | -0.786 | -0.278 | -0.513 | -0.514
42 | CC(C)NCC(O)COc1ccc(COCCOC(C)C)cc1 (configuration not stated) [Bisoprolol fumarate] | 0.695 | 0.146 | -0.603 | 0.308 | -0.0123 | -0.0431
43 | Cc1nc2n(c(=O)c1CCN1CCC(c3noc4cc(F)ccc34)CC1)CCCC2 [Risperidone] | 0.208 | 1.64 | 0.491 | 0.264 | -0.0506 | 0.539
44 | Cc1cc(-c2ccccc2)nnc1NCCN1CCOCC1 [Minaprine dihydrochloride] | -0.498 | -0.183 | -0.925 | -0.799 | -0.593 | -0.625
45 | C[C@H]1c2cccc(O)c2C(=O)C2=C(O)[C@]3(O)C(=O)C(C(N)=O)=C(O)[C@@H](N(C)C)[C@@H]3[C@@H](O)[C@@H]21 [Doxycycline hydrochloride] | -0.633 | -1.71 | -0.0102 | -0.552 | -0.531 | -0.743
46 | CC(C)Cn1cnc2c(N)nc3ccccc3c21 [Imiquimod] | 0.0371 | 0.531 | 0.233 | 0.058 | -0.267 | -0.158
47 | CCC(=O)OCC(=O)[C@@]1(OC(=O)CC)[C@H](C)C[C@H]2[C@H]3[C@H]([C@@H](O)C[C@@]21C)[C@@]1(C)C=CC(=O)C=C1C[C@H]3Cl [Alclometasone dipropionate] | -0.24 | 0.1 | -0.316 | -0.125 | -0.325 | -0.277
